Screening data from PubChem.
Phagocyt inh: macrophage phagocytosis inhibition. J774A.1 macrophage IgG-bead phagocytosis, imaging. inhibition, % at 5 µM. 0.07% of 110,000 active. AID 1029;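 active = inhibition above the mean of the plate negative controls plus 5 SD, cut at about 13% in these data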;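 also: phagocytic index as fraction of beads internalized from green versus red external bead signal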
CD11b adhes enh: increases human CD11b/CD18 adhesion to fibrinogen; K562 CD11b/CD18 adhesion to fibrinogen, ATPlite luminescence; activation, % at 10 µM; 0.07% of 93,000 active;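 active = 10 µM primary screen giving 50% or more activity, confirmed by 40% or more on retest at that dose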
CD11b adhes inh: blocks human CD11b/CD18 adhesion to fibrinogen. P05107+P11215. AID 1497. inhibition, % at 10 µM. K562 CD11b/CD18 adhesion to fibrinogen, ATPlite luminescence; Mn2+ added to activate the integrin. 0.54% of 93,000 active;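 active = primary inhibition of 50% or more at 10 µM, then 40% or more on retest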
TNAP act DEA: activates human TNAP at intermediate phosphate acceptor concentration. purified TNAP, CDP-star luminescence, 100 mM DEA, 30 min; stronger effect = higher value; scale: 0 levamisole-inhibited, 1 vehicle-only enzyme. 64,000 tested, under 10 active. activation factor at 20 µM;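 active = activation factor of at least 2 at 20 µM, relative to controls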
FAK inh: inhibitors of human focal adhesion kinase; Q05397; biochemical FAK kinase activity assay; inhibition, %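 (tested at 7 µM)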; 0.84% of 97,000 active
FAK inh conf: FAK (human) inhibition confirmed; shares compounds with FAK inh; FAK kinase biochemical inhibition assay; inhibition, % at 7 µM; 28% of 750 active
Of the large screens only hits and unclear results are named; the others gave an inactive call (follow-up assays come after a bar, where shown). A selection: hits, their analogues and other compounds. The true share with any hit is near 0.96%. Rule as the data show it, unless noted: active = inhibition above about 19%; inactive = the rest.

Cc1ccc2cc3cc(C(=O)NCc4ccc5c(c4)OCO5)oc3nc2c1	FAK inh 28 | FAK inh conf 20
Cc1ccc(Nc2ncnc3nc[nH]c23)cc1Cl	FAK inh 31 | FAK inh conf inactive
O=c1oc2ccccc2c(Nc2ccc3ccccc3c2)c1[N+](=O)[O-]	FAK inh 24 (no result: TNAP act DEA) | FAK inh conf inactive
Cc1cc(C)cc(NC(=O)C(OC(=O)c2sccc2C)c2ccccc2)c1 (centres undefined)	none (no result: TNAP act DEA, FAK inh)
COc1ccc(OC)c(S(=O)(=O)NCc2ccccc2)c1	none
CCOC(=O)c1ccc2ncc(C(=O)OCC)c(NCc3ccco3)c2c1	FAK inh 23 | FAK inh conf inactive
COc1ccc(C(CC(=O)NCCCN2CCOCC2)NS(=O)(=O)c2ccc(C)cc2)cc1 (centres undefined)	none
CCOC(=O)c1cnc2ccc(OC)cc2c1Nc1ccc2c(c1)OCCO2	FAK inh 24 (no result: TNAP act DEA) | FAK inh conf inactive
CC(C)(C)c1nc2ccccc2c2nnc(SCC(=O)Nc3nc4ccccc4s3)n12	FAK inh 23 (no result: Phagocyt inh, CD11b adhes enh, CD11b adhes inh, TNAP act DEA) | FAK inh conf inactive
CCc1c(C)sc(NC(=O)C2CC2c2ccccc2)c1C(N)=O (centres undefined)	FAK inh 35 (no result: TNAP act DEA) | FAK inh conf inactive
CCc1ccc2c(c1)CCCN2C(=O)c1ccccc1C(=O)O	FAK inh 23 | FAK inh conf inactive
CCOc1c(Br)cc(C2NS(=O)(=O)N=C3CCCCCN32)cc1OC (centres undefined)	FAK inh 47 | FAK inh conf inactive
C/C(CC(=O)Nc1ccc(F)cc1)=N\NC(=O)COc1ccccc1	none (no result: CD11b adhes enh, CD11b adhes inh, TNAP act DEA, FAK inh)
CC(=O)Nc1ccccc1O	none (no result: Phagocyt inh, CD11b adhes enh, CD11b adhes inh, FAK inh)
O=C(CSc1nnnn1-c1ccc2c(c1)OCCO2)Nc1nc2c(s1)CCCC2	FAK inh 29 | FAK inh conf inactive
Cc1sc2nc(C3CC3)nc(SCC(=O)NCc3ccco3)c2c1C	FAK inh 31 | FAK inh conf inactive
C/C(=N\NC(=O)c1ccoc1C)c1cccnc1	none (no result: TNAP act DEA, FAK inh)
O=c1oc2ccccc2c(Nc2ccc(O)cc2)c1[N+](=O)[O-]	none (no result: Phagocyt inh, CD11b adhes enh, CD11b adhes inh, TNAP act DEA)
O=C(NCc1ccccc1)c1ccc2nc(-c3ccco3)c(-c3ccco3)nc2c1	FAK inh 45 (no result: TNAP act DEA) | FAK inh conf inactive
O=c1cc(-c2ccccc2)c2ccccc2[nH]1	FAK inh 19 | FAK inh conf inactive
Oc1ccc(Br)cc1/C=N/n1cnc2ccccc21	FAK inh 19 | FAK inh conf inactive
CC1CCN(CCCNC(=O)c2ccc(CS(=O)(=O)Cc3ccccc3F)o2)CC1	none (no result: Phagocyt inh, CD11b adhes enh, CD11b adhes inh)
O=c1c(O)c(-c2cccs2)oc2ccc(Cl)cc12	none (no result: TNAP act DEA)
Cc1cc(=O)[nH]c2ccccc12	none (no result: Phagocyt inh, CD11b adhes enh, CD11b adhes inh)
O=C(NCCCN1CCCCCC1)c1ccc(CS(=O)(=O)Cc2ccccc2F)o1	FAK inh 25 (no result: Phagocyt inh, CD11b adhes enh, CD11b adhes inh) | FAK inh conf 30
CCc1ccc(/C=C2\CN(CC)Cc3c2nc2ccccc2c3C(=O)O)cc1	FAK inh 51 (no result: TNAP act DEA) | FAK inh conf inactive
Nc1ncnc2nc(SCC(=O)N3CCN(c4ccccc4)CC3)[nH]c12	none
COc1ccc(OC)c(NC(=O)CSc2ncnc3c2cnn3-c2ccccc2Cl)c1	none (no result: Phagocyt inh, CD11b adhes enh, CD11b adhes inh, TNAP act DEA)
O=C(CNC(=O)c1cccc(Cl)c1)N/N=C/C=C/c1ccccc1	none (no result: CD11b adhes enh, CD11b adhes inh, TNAP act DEA, FAK inh)
O=c1c2ccccc2nc2ccc(NCc3ccco3)nn12	FAK inh 23 | FAK inh conf inactive
CCOc1ccc(N2C(=O)C(c3ccccc3)=C(c3nc4ccccc4s3)C2NC(C)=O)cc1 (centres undefined)	none (no result: TNAP act DEA)
O=C1C=C(Nc2ccccc2O)c2ccccc2C1=O	FAK inh 23 (no result: Phagocyt inh, CD11b adhes enh, CD11b adhes inh, TNAP act DEA) | FAK inh conf inactive
Cc1cc(C)nc(NCC(O)CNc2ccccc2Cl)n1 (centres undefined)	none (no result: Phagocyt inh, CD11b adhes enh, CD11b adhes inh, FAK inh)
COc1ccc(C2OC(=O)CC2C(=O)NC2CCCCCC2)cc1OC (centres undefined)	FAK inh 21 | FAK inh conf inactive
O=C(CSc1nnc(COc2cccc3cccnc23)o1)N1CCc2ccccc21	FAK inh 20 | FAK inh conf inactive
O=C(Nc1cccc(Cl)c1)Nc1cccc(Cl)c1	none (no result: Phagocyt inh, CD11b adhes enh, CD11b adhes inh, TNAP act DEA)
Cc1ccc2[nH]c3c(N4CCN(Cc5ccccc5)CC4)ncnc3c2c1	none
COc1ccc(CN(C(=S)Nc2ccccc2)C2CC(=O)N(c3ccc(Cl)cc3)C2=O)cc1 (centres undefined)	FAK inh 87 (no result: Phagocyt inh, TNAP act DEA) | FAK inh conf inactive
COC(=O)CSc1nnc(CNC(=O)c2cccs2)n1-c1cc(OC)ccc1OC	none
